From PubChem BioAssay AID1159580 (chemical genetic matrix, 2015)
The campaign covered roughly 5,500 compounds. About 2,000 (36%) were called active. Another 18% or so got no clear call; they are omitted. Rule as the data show it: active = normalized growth mostly below about 0.91 (no sharp cut-off); inconclusive = no clear call, values can overlap the other calls; inactive = mostly above about 0.92. The list shows a part of the results.

Assay: chemical genetic growth profiling, strain panel (AID 1159580);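 also: tested at 20 µM; growth read once vehicle control cultures reached saturation at 30 °C; 1 = growth at the plate median or of vehicle wells; lower values mean less growth of the strain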
Conditions: growth OD

Measured: normalized growth

NC(Cn1ccc(=O)c(O)c1)C(=O)O (configuration not stated)
inactive: S. cerevisiae deletion strains, locus YJR075W, strain HOC1, stronger effect = lower value 1.01 | S. cerevisiae deletion strains, locus YKL009W, strain mrt4, stronger effect = lower value 1.01 | S. cerevisiae deletion strains, locus YKL068W, stronger effect = lower value 0.993 | S. cerevisiae deletion strains, locus YKL085W, strain MDH1 (second series), stronger effect = lower value 0.993 | S. cerevisiae deletion strains, locus YKL085W, strain MDH1, stronger effect = lower value 0.993 | S. cerevisiae deletion strains, locus YKL160W, strain elf1, stronger effect = lower value 1.04 | S. cerevisiae deletion strains, locus YKL190W, strain CNB1, stronger effect = lower value 1.01 | S. cerevisiae deletion strains, locus YKR001C, strain vps1, stronger effect = lower value 0.991 | S. cerevisiae deletion strains, locus YKR026C, strain gcn3, stronger effect = lower value 1.03 | S. cerevisiae deletion strains, locus YKR091W, strain srl3, stronger effect = lower value 1.01 | S. cerevisiae deletion strains, locus YLL001W, strain dnm1, stronger effect = lower value 0.981 | S. cerevisiae deletion strains, locus YLL026W, stronger effect = lower value 1.01 | S. cerevisiae deletion strains, locus YLL041C, strain sdh2, stronger effect = lower value 1.01 | S. cerevisiae deletion strains, locus YLR027C, strain aat2, stronger effect = lower value 1.01 | S. cerevisiae deletion strains, locus YLR039C, strain RIC1, stronger effect = lower value 1.04 | S. cerevisiae deletion strains, locus YLR058C, strain SHM2, stronger effect = lower value 1.01 | S. cerevisiae deletion strains, locus YLR102C, strain apc9, stronger effect = lower value 0.988 | S. cerevisiae deletion strains, locus YLR113W, strain HOG1, stronger effect = lower value 1.03 | S. cerevisiae deletion strains, locus YLR221C, strain rsa3, stronger effect = lower value 1 | S. cerevisiae deletion strains, locus YLR258W, strain gsy2, stronger effect = lower value 1.03 | S. cerevisiae deletion strains, locus YLR262C, strain YPT6 (second series), stronger effect = lower value 0.977 | S. cerevisiae deletion strains, locus YLR262C, strain YPT6, stronger effect = lower value 1.03 | S. cerevisiae deletion strains, locus YLR268W, strain sec22, stronger effect = lower value 0.962 | S. cerevisiae deletion strains, locus YLR320W, strain mms22, stronger effect = lower value 0.981 | S. cerevisiae deletion strains, locus YLR330W, strain CHS5, stronger effect = lower value 1.01 | S. cerevisiae deletion strains, locus YLR342W, strain FKS1 (second series), stronger effect = lower value 1.06 | S. cerevisiae deletion strains, locus YLR342W, strain FKS1, stronger effect = lower value 1.03 | S. cerevisiae deletion strains, locus YLR357W, strain rsc2, stronger effect = lower value 0.986 | S. cerevisiae deletion strains, locus YLR370C, strain arc18, stronger effect = lower value 1.03 | S. cerevisiae deletion strains, locus YLR371W, strain rom2, stronger effect = lower value 0.995 | S. cerevisiae deletion strains, locus YLR384C, strain iki3, stronger effect = lower value 1.03 | S. cerevisiae deletion strains, locus YLR418C, strain cdc73, stronger effect = lower value 0.994 | S. cerevisiae deletion strains, locus YML016C, strain PPZ1, stronger effect = lower value 1.02 | S. cerevisiae deletion strains, locus YML032C, strain rad52, stronger effect = lower value 0.965 | S. cerevisiae deletion strains, locus YML120C, strain ndi1, stronger effect = lower value 1.01 | S. cerevisiae deletion strains, locus YML124C, strain tub3, stronger effect = lower value 0.995 | S. cerevisiae deletion strains, locus YMR058W, strain fet3, stronger effect = lower value 1.01 | S. cerevisiae deletion strains, locus YMR078C, strain ctf18, stronger effect = lower value 0.982 | S. cerevisiae deletion strains, locus YMR125W, strain sto1, stronger effect = lower value 1.04 | S. cerevisiae deletion strains, locus YMR129W, stronger effect = lower value 1.01 | S. cerevisiae deletion strains, locus YMR205C, strain PFK2, stronger effect = lower value 1.01 | S. cerevisiae deletion strains, locus YMR223W, strain ubp8, stronger effect = lower value 1.01 | S. cerevisiae deletion strains, locus YMR231W, strain pep5, stronger effect = lower value 1.02 | S. cerevisiae deletion strains, locus YMR263W, strain SAP30, stronger effect = lower value 1.01 | S. cerevisiae deletion strains, locus YMR307W, strain GAS1, stronger effect = lower value 1.02 | S. cerevisiae deletion strains, locus YNL067W, strain RPL9B, stronger effect = lower value 1.01 | S. cerevisiae deletion strains, locus YNL071W, strain lat1, stronger effect = lower value 1.02 | S. cerevisiae deletion strains, locus YNL128W, strain TEP1, stronger effect = lower value 1.01 | S. cerevisiae deletion strains, locus YNL153C, strain GIM3, stronger effect = lower value 1.01 | S. cerevisiae deletion strains, locus YNL183C, strain NPR1, stronger effect = lower value 0.974 | S. cerevisiae deletion strains, locus YNL209W, strain ssb2, stronger effect = lower value 1.03 | S. cerevisiae deletion strains, locus YNL233W, strain BNI4, stronger effect = lower value 1.02 | S. cerevisiae deletion strains, locus YNL248C, strain rpa49, stronger effect = lower value 1.04 | S. cerevisiae deletion strains, locus YNL250W, strain rad50, stronger effect = lower value 0.978 | S. cerevisiae deletion strains, locus YNL271C, strain bni1, stronger effect = lower value 0.984 | S. cerevisiae deletion strains, locus YNL298W, strain CLA4, stronger effect = lower value 0.987 | S. cerevisiae deletion strains, locus YNL307C, strain MCK1, stronger effect = lower value 0.997 | S. cerevisiae deletion strains, locus YNL322C, strain KRE1 (second series), stronger effect = lower value 1.02 | S. cerevisiae deletion strains, locus YNL322C, strain KRE1, stronger effect = lower value 1.01 | S. cerevisiae deletion strains, locus YNR049C, strain mso1, stronger effect = lower value 1.02 | S. cerevisiae deletion strains, locus YNR052C, strain pop2, stronger effect = lower value 0.992 | S. cerevisiae deletion strains, locus YOL006C, strain TOP1, stronger effect = lower value 1.01 | S. cerevisiae deletion strains, locus YOL012C, strain htz1 0.622 | S. cerevisiae deletion strains, locus YOL147C, strain pex11, stronger effect = lower value 0.985 | S. cerevisiae deletion strains, locus YOR001W, strain rrp6, stronger effect = lower value 0.969 | S. cerevisiae deletion strains, locus YOR061W, strain CKA2, stronger effect = lower value 1.03 | S. cerevisiae deletion strains, locus YOR069W, strain VPS5, stronger effect = lower value 1.01 | S. cerevisiae deletion strains, locus YOR070C, strain gyp1, stronger effect = lower value 1.03 | S. cerevisiae deletion strains, locus YOR080W, strain dia2, stronger effect = lower value 1.01 | S. cerevisiae deletion strains, locus YOR083W, strain WHI5, stronger effect = lower value 0.982 | S. cerevisiae deletion strains, locus YOR106W, strain vam3, stronger effect = lower value 1.02 | S. cerevisiae deletion strains, locus YOR136W, strain idh2, stronger effect = lower value 0.996 | S. cerevisiae deletion strains, locus YOR144C, strain elg1, stronger effect = lower value 0.985 | S. cerevisiae deletion strains, locus YOR184W, strain ser1, stronger effect = lower value 0.99 | S. cerevisiae deletion strains, locus YOR231W, strain MKK1, stronger effect = lower value 1.02 | S. cerevisiae deletion strains, locus YOR265W, strain rbl2, stronger effect = lower value 1.02 | S. cerevisiae deletion strains, locus YOR270C, strain vph1, stronger effect = lower value 1.07 | S. cerevisiae deletion strains, locus YOR290C, strain snf2, stronger effect = lower value 1.04 | S. cerevisiae deletion strains, locus YOR316C, strain cot1, stronger effect = lower value 0.988 | S. cerevisiae deletion strains, locus YPL051W, strain arl3, stronger effect = lower value 1.03 | S. cerevisiae deletion strains, locus YPL055C, strain LGE1, stronger effect = lower value 1.05 | S. cerevisiae deletion strains, locus YPL078C, strain atp4, stronger effect = lower value 1.05 | S. cerevisiae deletion strains, locus YPL106C, strain sse1, stronger effect = lower value 1.02 | S. cerevisiae deletion strains, locus YPL240C, strain hsp82, stronger effect = lower value 1.01 | S. cerevisiae deletion strains, locus YPL241C, strain CIN2, stronger effect = lower value 1.01 | S. cerevisiae deletion strains, locus YPL256C, strain CLN2, stronger effect = lower value 1.03 | S. cerevisiae deletion strains, locus YPR119W, strain clb2, stronger effect = lower value 0.988 | S. cerevisiae deletion strains, locus YPR141C, strain kar3, stronger effect = lower value 0.993 | S. cerevisiae deletion strains, locus YPR163C, strain tif3, stronger effect = lower value 0.987 | S. cerevisiae deletion strains, locus YPR167C, strain met16, stronger effect = lower value 0.99 | S. cerevisiae deletion strains, strain wtn01, stronger effect = lower value 0.991 | S. cerevisiae strains, strain wild type, stronger effect = lower value 1.03
